BLM helicase inh: qHTS Assay for Inhibitors of Bloom's syndrome helicase (BLM); RecQ-like DNA helicase BLM (Homo sapiens), P54132; recombinant BLM DNA unwinding, fluorescence dequenching; Potency, µM (series often up to 56.1 µM), actives largely listed as inhibitors; actives 0.2% (n = 350,000); also: nearly all actives have a fitted effect of over 35% in size
KDM4E inh: qHTS Assay for Inhibitors of Human Jumonji Domain Containing 2E (JMJD2E) | JMJD2E catalytic domain, FDH-coupled NADH fluorescence (FDH is formaldehyde dehydrogenase) | AID 2147, 2009 | actives 1.6% (n = 230,000) | Potency, µM (doses to about 57.1 µM), most hits filed as inhibitors | Lysine-specific demethylase 4E (Homo sapiens), B2RXH2; active = well fitted inhibition curve with a large enough effect, not every such curve was filed as active; inconclusive = small, poorly fitted or top-dose-only effect, or another doubt; inactive = no such curve, though single readings can be large or run the other way; also: nearly all actives have a fitted effect of over 50% in size
RECQ1 inh: qHTS Assay for Inhibitors of RecQ-Like Dna Helicase 1 (RECQ1). actives 0.54% (n = 240,000). AID 2549, 2010. RECQ1 DNA unwinding, red fluorescence kinetic read. Potency, µM (top dose mostly 57.3 µM), usual class: inhibitors; also: nearly all actives have a fitted effect of over 30% in size
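50 nM RECQ1T1 preincubated 15 min with compound in Tris pH 8.0 buffer with MgCl2, DTT, Tween-20 and 2.5 ug/ml poly(dI-dC); started with 200 nM TAMRA/BHQ-2 forked duplex and 2 mM ATP. Unwinding read as fluorescence (525/598 nm), two reads 2 h apart.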
L3MBTL1 block: qHTS Assay for the Inhibitors of L3MBTL1; Lethal(3)malignant brain tumor-like protein 1 (Homo sapiens), Q9Y468; AlphaScreen L3MBTL1–H3K9me1 peptide binding; Potency, µM (doses to about 57.1 µM), most hits filed as inhibitors; actives 0.66% (n = 230,000); AID 485360, 2010; also: nearly all actives have a fitted effect of over 60% in size
Target sequence (Q9Y468 whole entry, looked up): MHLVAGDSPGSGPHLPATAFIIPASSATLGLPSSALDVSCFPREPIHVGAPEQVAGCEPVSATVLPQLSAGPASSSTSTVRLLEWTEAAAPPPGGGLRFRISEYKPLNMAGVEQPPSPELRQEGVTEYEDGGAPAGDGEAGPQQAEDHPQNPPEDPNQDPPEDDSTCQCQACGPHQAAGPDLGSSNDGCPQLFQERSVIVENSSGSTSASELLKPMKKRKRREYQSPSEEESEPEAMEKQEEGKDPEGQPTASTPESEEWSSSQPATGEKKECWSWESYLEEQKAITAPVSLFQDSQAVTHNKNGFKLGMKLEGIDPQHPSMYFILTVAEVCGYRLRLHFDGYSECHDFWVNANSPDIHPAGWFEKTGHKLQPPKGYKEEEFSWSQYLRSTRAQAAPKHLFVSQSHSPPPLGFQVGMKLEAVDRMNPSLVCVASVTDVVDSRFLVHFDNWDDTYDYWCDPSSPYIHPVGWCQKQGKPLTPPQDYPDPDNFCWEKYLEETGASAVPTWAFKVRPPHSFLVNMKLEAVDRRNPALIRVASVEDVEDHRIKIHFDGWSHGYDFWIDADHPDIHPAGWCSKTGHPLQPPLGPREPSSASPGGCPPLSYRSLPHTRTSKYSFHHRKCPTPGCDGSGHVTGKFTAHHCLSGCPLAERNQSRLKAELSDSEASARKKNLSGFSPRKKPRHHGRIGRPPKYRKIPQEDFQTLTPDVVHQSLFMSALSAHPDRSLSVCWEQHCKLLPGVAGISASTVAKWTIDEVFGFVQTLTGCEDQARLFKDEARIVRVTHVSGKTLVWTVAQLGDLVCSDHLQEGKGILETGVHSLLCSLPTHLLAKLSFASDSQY
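L3MBTL1 50 nM + b-AHA-H3(1-15)K9me1 75 nM, 30 min RT; compound added, 30 min RT; streptavidin donor/Ni-chelate acceptor beads 10 ug/mL each final, 30 min RT dark; AlphaScreen read.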
APEX1 inh: qHTS Assay for Inhibitors of the Human Apurinic/apyrimidinic Endonuclease 1 (APE1) | actives 0.35% (n = 350,000) | DNA repair nuclease/redox regulator APEX1 (Homo sapiens), P27695 | recombinant APE1, TAMRA/BHQ-2 abasic DNA cleavage fluorescence | Potency, µM (series often up to 65.8 µM), usual class: inhibitors; also: nearly all actives have a fitted effect of over 55% in size
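Readout is kinetic fluorescence (ex 525, em 598 nm) from cleavage of 50 nM TAMRA/BHQ-2 THF abasic duplex by 0.75 nM APE1, compound added 15 min beforehand at RT.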
TDP1 block: qHTS Assay for Inhibitors of Tyrosyl-DNA Phosphodiesterase (TDP1); actives 0.28% (n = 350,000); Potency, µM (titrated, usually from 130 µM), actives largely listed as inhibitors; AID 485290, 2010; recombinant TDP1, AlphaScreen DNA substrate cleavage; Tyrosyl-DNA phosphodiesterase 1 (Homo sapiens), Q9NUW8; also: nearly all actives have a fitted effect of over 40% in size
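Compounds were preincubated with Tdp1 (1 nM final) for 15 min at room temperature before substrate (15 nM final) started a 5 min reaction; beads (10 ug/ml final) were then added for 10 min before AlphaScreen detection.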
A number is an active result; [ ] = remark or other dose. This excerpt belongs to a sample that is enriched for hits. Unless noted, calls follow the shape of the dose curve; as a rule, active = well fitted curve in the direction sought with a large enough effect; inconclusive = small, poorly fitted or top-dose-only effect, or another doubt; inactive = no such curve, though single readings can be large; an effect the other way counts as inactive or inconclusive.

What do the screens show for `C=CCn1c(COc2ccccc2)nnc1SCC(=O)N/N=C/c1cc(Cl)ccc1O`?
BLM helicase inh: inactive; KDM4E inh: 28µM; RECQ1 inh: inactive; APEX1 inh: inactive; TDP1 block: inactive

What do the screens show for `Cc1nc2ccc(S(=O)(=O)N3CCN(S(=O)(=O)c4c(F)cccc4F)CC3)cc2s1`?
TDP1 block: inactive

What do the screens show for `O=C(c1ccccc1O)N(Cc1ccco1)Cc1ccco1`?
TDP1 block: inactive

Results for S=C1NC=NC2N=CNC12 (centres undefined) ?
BLM helicase inh: inactive; RECQ1 inh: inactive; APEX1 inh: inactive; TDP1 block: 14µM

How did O=C1NC(=S)S/C1=C\c1ccc(SCc2ccccc2)o1 do in these assays?
BLM helicase inh: inactive; KDM4E inh: inactive; RECQ1 inh: inconclusive; L3MBTL1 block: 28µM; APEX1 inh: inconclusive; TDP1 block: inactive

How did O=c1c2ccccc2nc(-c2ccccc2O)n1Cc1ccccc1 do in these assays?
TDP1 block: inactive

Results for COc1cccc(CSc2nc3n(n2)C(CC(C)C)C(C(=O)Nc2ccccc2OC)=C(C)N3)c1 (centres undefined) ?
BLM helicase inh: inactive; TDP1 block: inactive

What do the screens show for `C=CCN1c2ccccc2[C@]23C[C@@H](C(=O)OC)N(S(=O)(=O)c4ccc(Br)cc4)C2=NC(C(=O)OC)=C(C(=O)OC)[C@H]13`?
BLM helicase inh: inactive[12.4 µM]; KDM4E inh: inactive[11.4 µM]; RECQ1 inh: inactive[11.5 µM]; APEX1 inh: inactive[12.4 µM]; TDP1 block: inactive[12.3 µM]

What do the screens show for `COc1cccc(OCCOc2ccc(/C=C3\C(=N)N4N=C(S(C)(=O)=O)SC4=NC3=O)cc2OC)c1`?
BLM helicase inh: inactive; APEX1 inh: inactive

What do the screens show for `C/C(=N\NC(=O)C12CCC(C)(C(=O)O1)C2(C)C)c1ccccc1O` (centres undefined)?
BLM helicase inh: inactive; KDM4E inh: 8.9µM; RECQ1 inh: inactive; L3MBTL1 block: inactive; APEX1 inh: inactive

What do the screens show for `CSc1nc2ccc(NC(=O)NC(=O)c3c(F)cccc3F)cc2s1`?
BLM helicase inh: inactive; KDM4E inh: inactive; RECQ1 inh: inactive; L3MBTL1 block: inactive; APEX1 inh: inactive; TDP1 block: inactive

What do the screens show for `Cc1ccc(S(=O)(=O)N/N=C/c2ccccc2O)cc1[N+](=O)[O-]`?
BLM helicase inh: inactive; KDM4E inh: inactive; RECQ1 inh: inactive; L3MBTL1 block: inactive; APEX1 inh: inactive; TDP1 block: inactive

How did CCCCCCCCCCCCCC/C(C(=O)O)=C(\C)C(=O)O do in these assays?
BLM helicase inh: inactive; RECQ1 inh: inactive; APEX1 inh: inactive; TDP1 block: inactive

How did CCn1c(C)nc2cc(C(=O)N/N=C/c3ccc(O)cc3)ccc21 do in these assays?
BLM helicase inh: inactive; KDM4E inh: inactive; RECQ1 inh: inactive; L3MBTL1 block: inactive; APEX1 inh: inactive; TDP1 block: inactive

Results for COc1ccc2[nH]c(=O)c(CN(C3CCCCC3)C(c3nnnn3Cc3ccco3)C(C)C)cc2c1 (centres undefined) ?
BLM helicase inh: inactive; KDM4E inh: inconclusive; RECQ1 inh: 28µM; L3MBTL1 block: inconclusive; APEX1 inh: inactive; TDP1 block: inactive

How did COc1ccc(OC)c(-c2csc(NC(=O)COC(=O)c3ccc(NC(=O)CC#N)cc3)n2)c1 do in these assays?
L3MBTL1 block: inconclusive; APEX1 inh: 15µM; TDP1 block: inactive

What do the screens show for `O=C1C(=O)c2ncccc2-c2cccnc21`?
BLM helicase inh: 16µM

Results for O=C(c1ccco1)N1CCN(C(=O)c2ccc(-c3ccc([N+](=O)[O-])cc3)o2)CC1 ?
L3MBTL1 block: inconclusive; APEX1 inh: inconclusive; TDP1 block: 35µM

What do the screens show for `CCn1c(C)nc2cc(C(=O)N/N=C(\C)c3ccc(OC)cc3O)ccc21`?
BLM helicase inh: inactive; KDM4E inh: 13µM; RECQ1 inh: inactive; L3MBTL1 block: inactive; APEX1 inh: inactive; TDP1 block: inactive

Results for CCOc1ccccc1CNCc1cccn1-c1nnc(N2CCN(c3ccccc3)CC2)s1 ?
BLM helicase inh: inactive; TDP1 block: inactive

What do the screens show for `CO[C@H]1C[C@H](O[C@H]2[C@H](C)[C@@H](O[C@@H]3O[C@H](C)C[C@H](N(C)C)[C@H]3O)[C@@H](C)C[C@]3(CO3)C(=O)[C@H](C)[C@@H](O)[C@@H](C)[C@@H](C)OC(=O)[C@@H]2C)O[C@@H](C)[C@@H]1O`?
APEX1 inh: inactive

How did O=C(O)CN1C(=O)/C(=C/c2ccc(N3CCCCC3)o2)SC1=S do in these assays?
BLM helicase inh: inactive; KDM4E inh: 32µM; RECQ1 inh: inactive; L3MBTL1 block: 32µM; APEX1 inh: inactive; TDP1 block: 50µM

How did CCOC(=O)c1c(N)sc(=S)c2c1CCC2 do in these assays?
BLM helicase inh: inactive; KDM4E inh: inconclusive; RECQ1 inh: inconclusive; L3MBTL1 block: inconclusive; APEX1 inh: 35µM

Results for C=CCNc1oc(-c2cccc(Br)c2)nc1C#N ?
APEX1 inh: inactive

What do the screens show for `NC(=O)C1CCN(c2nc(-c3ccccc3[N+](=O)[O-])cs2)CC1`?
APEX1 inh: inactive

What do the screens show for `O=C(N[C@H]1C/C=C\C[C@@H](CC(=O)N(CCO)Cc2ccccc2)C(=O)N2CCC[C@@H]2COC1=O)OCC1c2ccccc2-c2ccccc21`?
L3MBTL1 block: inactive; APEX1 inh: 11µM; TDP1 block: inactive

Results for Cc1ncc(CO)c(/C=N/NC(=S)Nc2ccc(F)cc2)c1O ?
BLM helicase inh: inactive; KDM4E inh: inconclusive; RECQ1 inh: inactive; L3MBTL1 block: 14.1µM; APEX1 inh: inactive; TDP1 block: inactive

What do the screens show for `COc1ccc(-c2nnc3n2N=C(c2c(OC)cccc2OC)CS3)cc1OC`?
BLM helicase inh: inactive; RECQ1 inh: inactive; APEX1 inh: inactive; TDP1 block: inactive

Screens (PubChem)
